# Source: PubChem BioAssay
# Values without a mark were called inactive. The source made the active and inactive calls. Rule as the data show it, unless noted: active = inhibition above about 25%; inactive = the rest.
# What was measured:
# [1] = target: Nuclear receptor coactivator 1 (Homo sapiens) (UniProt Q15788); assay: SRC1 coactivator transcriptional activity inhibitors, confirmation, cell-based, luminescence, quadruplicate (AID 588820;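 active = mean inhibition above 46.68%, the untreated control wells mean plus 3 SD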;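 also: 0% = DMSO wells and 100% = gossypol 36 µM treated wells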); details: HEK293 GAL4-SRC1 luciferase reporter, at 3.6 µM, hits give high values
# [2] = VP16 transactivation inhibitors, counter-screen for SRC1 inhibitor project, cell-based, luminescence, high throughput (AID 588824); details: cell-based VP16 transactivation luciferase luminescence; at 3.6 µM; hits give high values
# Nuclear receptor coactivator 1 (Homo sapiens), sequence (Q15788 whole entry, looked up, the tested form may be a part): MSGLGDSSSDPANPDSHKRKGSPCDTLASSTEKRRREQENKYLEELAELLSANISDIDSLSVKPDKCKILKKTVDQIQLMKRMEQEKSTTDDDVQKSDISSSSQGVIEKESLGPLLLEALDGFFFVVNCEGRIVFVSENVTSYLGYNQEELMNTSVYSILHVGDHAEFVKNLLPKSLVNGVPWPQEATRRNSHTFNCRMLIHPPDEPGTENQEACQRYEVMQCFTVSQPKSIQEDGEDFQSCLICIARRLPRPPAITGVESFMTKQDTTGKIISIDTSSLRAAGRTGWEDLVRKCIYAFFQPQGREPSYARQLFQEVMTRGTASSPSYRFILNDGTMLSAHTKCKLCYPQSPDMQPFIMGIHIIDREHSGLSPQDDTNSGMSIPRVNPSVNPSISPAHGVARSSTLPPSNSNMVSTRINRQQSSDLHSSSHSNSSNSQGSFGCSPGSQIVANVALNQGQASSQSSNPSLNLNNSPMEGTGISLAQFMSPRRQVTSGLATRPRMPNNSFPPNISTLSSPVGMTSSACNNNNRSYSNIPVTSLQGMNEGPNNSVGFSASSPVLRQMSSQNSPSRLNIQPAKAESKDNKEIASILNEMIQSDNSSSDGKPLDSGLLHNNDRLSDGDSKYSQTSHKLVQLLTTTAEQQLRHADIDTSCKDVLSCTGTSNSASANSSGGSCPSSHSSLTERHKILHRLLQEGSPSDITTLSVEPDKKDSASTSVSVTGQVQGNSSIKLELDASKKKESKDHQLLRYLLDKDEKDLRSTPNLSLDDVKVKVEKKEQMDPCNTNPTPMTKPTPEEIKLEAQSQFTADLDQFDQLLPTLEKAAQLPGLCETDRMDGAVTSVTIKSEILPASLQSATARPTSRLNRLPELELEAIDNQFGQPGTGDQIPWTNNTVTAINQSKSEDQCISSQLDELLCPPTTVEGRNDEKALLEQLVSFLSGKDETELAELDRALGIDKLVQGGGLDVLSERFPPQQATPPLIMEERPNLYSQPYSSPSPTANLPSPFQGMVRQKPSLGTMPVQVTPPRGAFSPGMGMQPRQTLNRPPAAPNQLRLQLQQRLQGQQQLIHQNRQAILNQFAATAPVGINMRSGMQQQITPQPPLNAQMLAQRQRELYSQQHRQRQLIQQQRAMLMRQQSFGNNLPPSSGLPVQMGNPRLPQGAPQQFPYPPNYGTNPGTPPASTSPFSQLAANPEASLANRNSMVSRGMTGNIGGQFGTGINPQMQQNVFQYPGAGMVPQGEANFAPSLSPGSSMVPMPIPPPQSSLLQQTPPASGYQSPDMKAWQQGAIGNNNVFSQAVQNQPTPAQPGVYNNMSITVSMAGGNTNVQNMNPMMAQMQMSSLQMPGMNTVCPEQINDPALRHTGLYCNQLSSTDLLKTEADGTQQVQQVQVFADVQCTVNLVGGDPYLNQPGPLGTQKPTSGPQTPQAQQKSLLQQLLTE
Structure (SMILES),inhibition [1],inhibition [2]
COc1ccccc1N1CCN(C(=O)C2CCN(S(=O)(=O)c3ccc4c(c3)CC(C)N4C(=O)C3CC3)CC2)CC1 (configuration not stated),-15.8%,5.48%
O=S(=O)(c1cccc(C(F)(F)F)c1)N1c2ccccc2-n2cccc2C1c1cccnc1 (configuration not stated),12.9%,17.7%
O=C(NC1CCCCC1)C(c1ccc(F)cc1)N(CCCN1CCOCC1)C(=O)c1ccc(CN2CCOCC2)o1 (configuration not stated),-0.03%,3.53%
Nn1c(SCC(=O)Nc2ccccc2)nnc(Cc2ccccc2)c1=O,0.49%,5.01%
CC(C)(CNC(=O)c1ccc(-c2cccc(C(F)(F)F)c2)o1)N1CCOCC1,-2.1%,-0.96%
O=C(Nc1ccccc1N1CCOCC1)c1ccc(N2CCOCC2)c([N+](=O)[O-])c1,-19.5%,-16.2%
COc1ccc(-n2nc(C(=O)NCC(=O)Nc3cc(OC)c(OC)c(OC)c3)c3ccccc3c2=O)cc1OC,-43.4%,-6.14%
COC(=O)C(C)Sc1nc(NCc2ccccc2)nc(N(C)C)n1 (configuration not stated),-11.2%,-11.6%
NC(=O)c1nsc(C(=O)N(c2ccccc2F)C(C(=O)NCc2ccccc2)c2ccc(O)cc2)c1N (configuration not stated),-15.1%,2.13%
COc1cccc(-c2cc(C(=O)Nc3cc(C)n(Cc4ccc(Cl)cc4)n3)no2)c1,1.04%,18.9%
O=[N+]([O-])c1ccc(CSc2ccc(S(=O)(=O)N3CCOCC3)cn2)cc1,-7.09%,0.46%
CCOc1ccc(NC(=S)N2CCC(NC(=O)c3ccco3)CC2)cc1,-7.01%,-4.78%
Cc1ccoc1C(=O)NCCNC(=O)c1occc1C,-20.6%,-15.1%
Cc1cc(C)c(OCCN2CCCC2)c(Cl)c1,-3.95%,2.73%
COc1ccc(N(Cc2cc3cc(OC)ccc3[nH]c2=O)S(=O)(=O)c2ccc(NC(C)=O)cc2)cc1,-21.4%,-1.84%
O=C1N=C(N2CCCC2)S/C1=C\C=C\c1ccccc1,-93.8%,-50.3%

Structure (SMILES),inhibition [1],inhibition [2]
COc1cc(C(=O)OCC(=O)NC(N)=O)cc(CN2C(=O)c3ccccc3C2=O)c1OC,-10.9%,-8.55%
CCOC(=O)C1=C(COC(=O)Cc2ccc(Br)cc2)NC(=O)NC1C (configuration not stated),-7.28%,-12.6%
CCc1ccc(NC(=O)C2CCN(S(=O)(=O)c3ccc4c(c3)CC(C)N4C(C)=O)CC2)cc1 (configuration not stated),-7.12%,12.7%
COc1ccc(NC(=O)c2cc3c(s2)CCC(C)C3)cc1S(=O)(=O)N1CCOCC1 (configuration not stated),9.02%,25.1%
COc1ccc(C(=O)NNC(=O)C(=O)Nc2ccc(C)c(Cl)c2)cc1,5.87%,-0.11%
CCN1CCN(c2ccc(S(=O)(=O)N3CCOCC3)cc2NC(=O)c2cc(Cl)nc3ccccc23)CC1,-18.2%,1.55%
COc1ccc(C(=O)Nc2ccc(N3CCCCCC3)cc2)cc1S(=O)(=O)N1CCOCC1,-2.46%,18.2%
Cc1c(O)ccc(/C(Cc2ccc3ccccc3n2)=N\N)c1O,-105%,-61.3%
CC(=O)c1cn(CCOc2cc(C)ccc2C)c2ccccc12,-27%,33.7% (active)
CCOC(=O)N1CCc2c(sc(NC(=O)CN3CCOCC3)c2C(=O)Nc2ccccc2)C1,-17.7%,-5.16%
CC(C)C(=O)NC(Nc1cccc([N+](=O)[O-])c1)C(Cl)(Cl)Cl (configuration not stated),1.13%,0.4%
COc1ccc(O)c(C2(O)C(=O)c3ccccc3C2=O)c1,-5.99%,3.91%
CCN(CC)S(=O)(=O)c1cccc(C(=O)OCC(=O)Nc2ccc3c(c2)c2ccccc2n3CC)c1,-11.9%,24.3%
CC(C)(C)NC(=O)C1(C)CCC(=O)N1CCCn1ccnc1 (configuration not stated),22.2%,16.9%
COc1ccccc1C1NC(=O)NC(C)=C1C(=O)OC1CCCC(C)C1 (configuration not stated),6.58%,-1.62%
